TIM10 inh – growth inhibitors of TIM10 yeast strain; S. cerevisiae TIM10 strain growth, BacTiter-Glo luminescence, 24 h; inhibition, % at 10 µM; actives 1.4% (n = 330,000); AID 463195;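 active means inhibition of 40% or more at the single tested concentration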;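 further: wild-type TIM10 isogenic control strain grown at permissive 25 °C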
SKKanGAS inh – blocks kanamycin growth of S. pyogenes SKKanGAS strain | BacTiter-Glo, 6 h | inhibition, % at 7.5 µM | actives 1.3% (n = 300,000);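 active means mean replicate score, as percent of positive control median, at least 50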;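 further: strain carries kanamycin resistance gene driven by streptokinase promoter and grows in 40 µg/ml kanamycin; loss of luminescence reflects streptokinase promoter inhibition or plain growth inhibition; 0% = median of DMSO wells and 100% = positive control at its reference dose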
tim23-1 inh – tim23-1 yeast growth inhibition | inhibition, % at 20 µM | S. cerevisiae tim23-1 growth, BacTiter-Glo luminescence, 24 h | actives 1.3% (n = 330,000);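 active means growth inhibition of the mutant yeast at or above 50%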;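 further: temperature-sensitive mutant grown at 25 °C; plate controls were DMSO-treated mutant yeast for no effect and medium wells lacking yeast for full effect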
PfHsp90 set2 – reduces growth (ATP signal) of yeast expressing P. falciparum Hsp90 | S. cerevisiae expressing PfHsp90, BacTiter-Glo ATP, 48 h; yeast lacking PDR1 and PDR3 efflux regulators | inhibition, % at 9.4 µM | actives 0.32% (n = 310,000);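 active means every replicate shows inhibition above about 80%, whatever the replicate mean, limit read from the data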;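 further: 0% = DMSO neutral controls and 100% = 20 µM radicicol positive controls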
tim10-1 inh – growth inhibitors of tim10-1 mutant yeast | inhibition, % at 20 µM | actives 2.2% (n = 330,000) | S. cerevisiae tim10-1 ts strain growth, BacTiter-Glo, 24 h;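 active means inhibition of at least 40%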;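 further: mutant grown at 25 °C; 0% = DMSO wells with yeast and 100% = wells holding no yeast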
NALP1 yeast inh – blocks the NALP1 inflammasome reconstituted in yeast; actives 0.61% (n = 280,000); inhibition, % at 10 µM; S. cerevisiae NALP1/ASC/caspase-1 growth, X-gal OD620, 72 h; AID 2071; in the data active means inhibition mostly above about 24%, no sharp cut-off; inactive means mostly below about 32%
tim10-1 conf – confirmation of tim10-1 mutant yeast growth inhibitors; shares compounds with tim10-1 inh; S. cerevisiae tim10-1 ts strain growth, BacTiter-Glo, 24 h; inhibition, % at 20 µM; actives 56% (n = 7,400); AID 463213;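 active means inhibition of yeast growth at or above a set limit in either of two repeat tests at 20 µM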;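 further: tim10-1 mutant grown at permissive 25 °C to find synthetic lethal compounds; 0% = DMSO yeast wells and 100% = medium wells without yeast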
* marks the source's active call; other numbers are inactive results; nt = no result given. Rows were chosen to be rich in hits. Some 4.8% of all compounds tested hit in one or more screens of this group.

SMILES	TIM10 inh	SKKanGAS inh	tim23-1 inh	PfHsp90 set2	tim10-1 inh	NALP1 yeast inh	tim10-1 conf
CN(Cc1cnn(C)c1)S(=O)(=O)c1cccc([N+](=O)[O-])c1	18.1	10.3	15.5	-12.6	15.7	10.6	nt
O=C(NC(=S)NCc1cccnc1)c1cc2ccccc2o1	14.8	-18.8	2.7	-66.7	13.4	-8.1	nt
O=C(Nc1ccc(F)cc1F)c1cccc(S(=O)(=O)N2CCCCC2)c1	12.4	nt	41.2	nt	46.4*	nt	22.1
Cc1ccc(C2=NS(=O)(=O)N(C)C(C(=O)Nc3ccc(F)cc3F)=C2)cc1	4.0	2.1	-6.8	17.1	5.1	12.7	nt
C/C(=N/NC(=O)c1ccc(Br)o1)c1cccc(NC(=O)c2ccc(F)cc2)c1	28.8	5.1	40.3	nt	49.3*	17.9	39.5*
O=C(O)c1ccc(Nc2nc(-c3ccccc3)nc3ccccc23)cc1	4.0	16.8	15.1	-0.3	52.6*	9.9	15.4
CC(C)(CO)NCC(=O)Nc1cc(C(F)(F)F)cc(NC(=O)CNC(C)(C)CO)c1Cl	6.8	-3.1	-4.4	-36.3	10.4	24.2	nt
O=C(N/N=C/C=C/c1ccccc1)c1cccs1	33.4	11.4	42.4	15.2	-1.8	-1.6	nt
CCCN(CC(=O)Nc1ccccc1C)C(=O)COc1c(C)cccc1C	7.5	nt	27.0	-28.3	35.1	nt	nt
O=C(COC(=O)c1ccccc1F)NC1CC1	-0.7	nt	8.6	0.1	5.2	nt	nt
Cc1cccc2nc(-c3cccnc3)c(NCCC(C)C)n12	23.1	4.0	40.2	-61.1	45.6*	-0.3	39.5*
CCOc1cc(/C=N/O)cc(Br)c1OCc1ccc(Cl)cc1	-10.7	4.0	-18.5	-2.1	53.5*	12.6	26.9
CCCCOc1ccc(-c2n[nH]c(=S)n2Cc2ccccc2)cc1	-9.9	6.6	7.8	-14.4	9.2	4.1	nt
Cc1ccc(N=C2C(=O)Nc3c(C)cccc32)cc1	1.5	-2.8	-5.7	-16.1	2.0	22.1	nt
Cc1sc(NC(=O)c2ccco2)c(C(c2cccnc2)N2CCCC2)c1C (stereo not given)	22.1	8.0	49.2	nt	52.2*	6.5	45.0*
Cc1ccc(S(=O)(=O)c2nc(S(C)(=O)=O)sc2N2CCC(C)CC2)cc1	24.9	29.6	46.6	-8.4	46.3*	-3.9	18.4
Cc1cc(C)nc(NS(=O)(=O)c2ccc(N3Cc4ccccc4C3=O)cc2)n1	12.7	2.1	8.3	-11.1	10.1	23.9	nt
c1ccc2c(CN3CCOCC3)csc2c1	-2.4	-2.4	7.2	-80.4	6.5	34.3	nt
Cc1cc(C)n(C(=O)/C(C#N)=N/Nc2cc(Cl)cc(Cl)c2)n1	32.6	90.5*	29.2	-56.8	47.1*	-12.6	56.1*
N#Cc1nc(-c2ccccc2F)oc1NCc1ccccc1	3.6	-1.4	47.2	23.0	36.2	-30.2	nt
O=C(/C=C/c1cccc(Br)c1)N1CCN(c2ccccn2)CC1	-22.0	-5.0	32.8	-7.7	41.6*	-12.8	23.9
CCOc1ccccc1-c1cc(C(=O)N/N=C/c2ccc(O)c(OC)c2)c2ccccc2n1	19.6	17.2	26.7	-16.5	34.1	-11.9	nt
O=C(CC(=O)c1cccs1)c1ccncc1	nt	nt	nt	6.4	nt	nt	nt
COc1ccc(C(=O)N2CCCC(CCC(=O)NCc3ccc(F)c(F)c3)C2)cc1F (stereo not given)	3.1	-2.1	-1.0	-19.4	3.0	-2.4	nt
COc1ccccc1/C=C/C(=O)N1CCN(S(=O)(=O)c2cc(C)ccc2C)CC1	37.2	nt	47.6	-25.5	23.7	nt	nt
CN(C)c1nc(-c2ccccn2)nnc1-c1ccccc1	-1.9	12.5	1.5	33.7	40.1*	9.8	20.8
COc1ccc(/C=N/Nc2cc(C)nc(N3CCOCC3)n2)cc1OC	7.4	-10.4	16.5	nt	5.8	1.1	nt
COc1ccccc1-c1nn2c(C3COc4ccccc4O3)nnc2s1 (stereo not given)	35.4	23.6	45.8	nt	46.0*	-1.5	48.2*
O=C(Nc1cccc(Cl)c1)N1CCN(c2ncccn2)CC1	15.9	-0.5	24.8	nt	0.9	2.4	nt
Cc1ccc(S(=O)(=O)NN=C2C3CC4CC(C3)CC2C4)cc1	-1.4	-10.1	-3.0	4.3	-17.7	nt	nt
